PubChem BioAssay (EPA / NIEHS)
Records with an inconclusive call do not appear. The source made the active and inactive calls. Rule for the calls: active = hit-call score of the fitted dose curve at least 0.9, where 1 is the maximum; inconclusive = response in the unintended direction; inactive = score below 0.9.

Columns and labels:
[1] = read-out: ABC Transporter (ABCB1), ABCB1 (gene 5243); test: CLD_ABCB1_24hr: CellzDirect (CLD) Gene Expression Assay for ABC Transporter (ABCB1) at 24 hours (AID 2283684)
Experimental: (§1) CLD_24hr is a cell-based, multiplexed-readout assay that uses hepatocyte, a human liver primary cell, with measurements taken at 24 hours after chemical dosing in a 96-well plate.CLD_ABCB1_24hr is one of 16 assay component(s) measured or calculated from the CLD_24hr assay. It is designed to make measurements of mRNA induction, a form of inducible reporter, as detected with chemiluminescence signals by Quantitative Nuclease Protection Assay (qNPA) technology.Data from the assay component CLD_ABCB1_24hr was analyzed at the endpoint, CLD_ABCB1_24hr, in the positive analysis fitting direction relative to DMSO as the negative control and baseline of activity. Using a type of inducible reporter, gain-of-signal activity can be used to understand changes in the reporter gene as they relate to the gene ABCB1. Furthermore, this assay endpoint can be referred to as a primary readout. To generalize the intended target to other relatable targets, this assay endpoint is annotated to the transporter intended target family, where subfamily is ABC transporter.
(§2) Human hepatocyte cultures were treated daily for two consecutive days with fresh dosing solutions containing appropriate concentrations of the 320 ToxCast chemicals (chemical identities were blinded to CellzDirect and other ToxCast collaborators), vehicle control (0.2% DMSO), and positive control inducers as summarized in Table 1. Due to the large number of treatment groups and chemicals examined, the ToxCast chemicals were divided into two groups (spanning two independent cultures of hepatocytes from separate donor preparations (Hu778: ToxCast plates 1 and 2; Hu776: ToxCast plates 3 and 4). Each preparation of human hepatocyte cultures was treated with respective vehicle control, medium only control, set of six positive controls/reference chemicals for the five hepatic receptor pathways, and a subset of eight of the ToxCast chemicals (indoxacarb, pyrithiobac-sodium, norflurazon, cyhalofop-butyl, methomyl, thiram, acetochlor, and propiconazole). These replicate data, coupled with internal replicates designed within the blinded ToxCast chemical library, provided additional data to evaluate interindividual differences between hepatocyte preparations and their potential impact on chemical profiles.Cell morphology and integrity were evaluated using phase-contrast microscopy as an indicator of hepatocyte cell health (Tyson & Green, 1987). Cultures for each treatment group (i.e., media, vehicle [0.2% DMSO], positive control inducers [multiple concentrations], and the ToxCast chemicals [multiple concentrations]) were observed and cell morphology was assessed relative to vehicle control cultures at each harvest time point (0, 6, 24, or 48 h). […] Images were evaluated at the conclusion of the study to assess changes in cell integrity and account for the effects of chemical exposure on uncharacteristic changes in concentration-dependent gene expression profiles. The results from these determinations of apparent cytotoxicity were annotated (yes/no) alongside the corresponding qNPA data for reference.At the conclusion of each treatment period, hepatocyte cultures (96-well) were washed with 1 volume of HBSS, lysed by addition of 25 ul ArrayPlate lysis buffer (HTG, Tucson, AZ), and 70 ul/well of Denaturation Oil, denatured by incubation at 95C for 10 min, and frozen at approximately -70C until analysis by nuclease protection assay (qNPA) (Roberts et al., 2007). […]

[2] = read-out: Cytochrome P450 2B6 (Homo sapiens) (UniProt P20813); test: CLD_CYP2B6_24hr: CellzDirect (CLD) Gene Expression Assay for xenobiotic metabolism (CYP2B6) at 24 hours (AID 2283686)
Method in brief: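 Primary human hepatocytes dosed daily for two days with fresh solutions, harvested at 24 hours; mRNA induction quantified by qNPA chemiluminescence, gain of signal vs 0.2% DMSO vehicle. Cytotoxicity annotated from phase-contrast morphology.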

[3] = read-out: Cytochrome P450 2C19 (Homo sapiens) (UniProt P33261); test: CLD_CYP2C19_24hr: CellzDirect (CLD) Gene Expression Assay for xenobiotic metabolism (CYP2C19) at 24 hours (AID 2283687);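 note: activity means mRNA induction above DMSO vehicle baseline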
Method in brief: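 Primary human hepatocytes (two donor preparations) dosed daily with fresh test chemical in 0.2% DMSO vehicle; CYP2C19 mRNA induction measured at 24 h by quantitative nuclease protection assay with chemiluminescence, fitted for gain of signal versus DMSO.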

[4] = read-out: Cytochrome P450 2C9 (Homo sapiens) (UniProt P11712); test: CLD_CYP2C9_24hr: CellzDirect (CLD) Gene Expression Assay for xenobiotic metabolism (CYP2C9) at 24 hours (AID 2283688)
Method in brief: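 Primary human hepatocytes from two donor preparations, dosed daily for two days at multiple concentrations; vehicle 0.2% DMSO. CYP2C9 mRNA induction at 24 h measured by qNPA chemiluminescence relative to DMSO; cytotoxicity annotated from morphology.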

[5] = read-out: Cytochrome P450 3A4 (Homo sapiens) (UniProt P08684); test: CLD_CYP3A4_24hr: CellzDirect (CLD) Gene Expression Assay for xenobiotic metabolism (CYP3A4) at 24 hours (AID 2283689)
Experimental: as §1, with “plate.CLD_CYP3A4_24hr” for “plate.CLD_ABCB1_24hr”, “CLD_CYP3A4_24hr” for “CLD_ABCB1_24hr”, “CLD_CYP3A4_24hr,” for “CLD_ABCB1_24hr,”, “CYP3A4.” for “ABCB1.”, “cyp” for “transporter”, “xenobiotic metabolism.” for “ABC transporter.”
as §2

[6] = read-out: organic anion transporter (SLCO1B1), SLCO1B1 (gene 10599); test: CLD_SLCO1B1_24hr: CellzDirect (CLD) Gene Expression Assay for organic anion transporter (SLCO1B1) at 24 hours (AID 2283690)
Experimental: as §1, with “plate.CLD_SLCO1B1_24hr” for “plate.CLD_ABCB1_24hr”, “CLD_SLCO1B1_24hr” for “CLD_ABCB1_24hr”, “CLD_SLCO1B1_24hr,” for “CLD_ABCB1_24hr,”, “SLCO1B1.” for “ABCB1.”, “organic anion” for “ABC”
Human hepatocyte cultures were treated daily for two consecutive days with fresh dosing solutions containing appropriate concentrations of the 320 ToxCast chemicals (chemical identities were blinded to CellzDirect and other ToxCast collaborators), vehicle control (0.2% DMSO), and positive control inducers as summarized in Table 1. […] These replicate data, coupled with internal replicates designed within the blinded ToxCast chemical library, provided additional data to evaluate interindividual differences between hepatocyte preparations and their potential impact on chemical profiles.Cell morphology and integrity were evaluated using phase-contrast microscopy as an indicator of hepatocyte cell health (Tyson & Green, 1987). Cultures for each treatment group (i.e., media, vehicle [0.2% DMSO], positive control inducers [multiple concentrations], and the ToxCast chemicals [multiple concentrations]) were observed and cell morphology was assessed relative to vehicle control cultures at each harvest time point (0, 6, 24, or 48 h). […] Images were evaluated at the conclusion of the study to assess changes in cell integrity and account for the effects of chemical exposure on uncharacteristic changes in concentration-dependent gene expression profiles. […]

[7] = read-out: Glyceraldehyde-3-phosphate dehydrogenase (Homo sapiens) (UniProt P04406); test: CLD_GAPDH_24hr: CellzDirect (CLD) Gene Expression Assay for Baseline Control (Glyceraldehyde 3-phosphate dehydrogenase) at 24 hours (AID 2283692)
Experimental: CLD_24hr is a cell-based, multiplexed-readout assay that uses hepatocyte, a human liver primary cell, with measurements taken at 24 hours after chemical dosing in a 96-well plate.CLD_GAPDH_24hr is one of 16 assay component(s) measured or calculated from the CLD_24hr assay. It is designed to make measurements of mRNA induction, a form of inducible reporter, as detected with chemiluminescence signals by Quantitative Nuclease Protection Assay (qNPA) technology.Data from the assay component CLD_GAPDH_24hr was analyzed at the endpoint, CLD_GAPDH_24hr, in the positive analysis fitting direction relative to DMSO as the negative control and baseline of activity. Using a type of inducible reporter, gain-of-signal activity can be used to understand changes in the reporter gene as they relate to the gene GAPDH. Furthermore, this assay endpoint can be referred to as a secondary readout, because this assay has produced multiple assay endpoints where this one serves a background control function. […]
Human hepatocyte cultures were treated daily for two consecutive days with fresh dosing solutions containing appropriate concentrations of the 320 ToxCast chemicals (chemical identities were blinded to CellzDirect and other ToxCast collaborators), vehicle control (0.2% DMSO), and positive control inducers as summarized in Table 1. […] These replicate data, coupled with internal replicates designed within the blinded ToxCast chemical library, provided additional data to evaluate interindividual differences between hepatocyte preparations and their potential impact on chemical profiles.Cell morphology and integrity were evaluated using phase-contrast microscopy as an indicator of hepatocyte cell health (Tyson & Green, 1987). Cultures for each treatment group (i.e., media, vehicle [0.2% DMSO], positive control inducers [multiple concentrations], and the ToxCast chemicals [multiple concentrations]) were observed and cell morphology was assessed relative to vehicle control cultures at each harvest time point (0, 6, 24, or 48 h). […]

[8] = read-out: Broad substrate specificity ATP-binding cassette transporter ABCG2 (Homo sapiens) (UniProt Q9UNQ0); test: CLD_ABCG2_24hr: CellzDirect (CLD) Gene Expression Assay for ABC Transporter (ABCG2) at 24 hours (AID 2283685)
Experimental: (§3) CLD_24hr is a cell-based, multiplexed-readout assay that uses hepatocyte, a human liver primary cell, with measurements taken at 24 hours after chemical dosing in a 96-well plate.CLD_ABCG2_24hr is one of 16 assay component(s) measured or calculated from the CLD_24hr assay. It is designed to make measurements of mRNA induction, a form of inducible reporter, as detected with chemiluminescence signals by Quantitative Nuclease Protection Assay (qNPA) technology.Data from the assay component CLD_ABCG2_24hr was analyzed at the endpoint, CLD_ABCG2_24hr, in the positive analysis fitting direction relative to DMSO as the negative control and baseline of activity. […] Furthermore, this assay endpoint can be referred to as a primary readout. […]
(§4) Human hepatocyte cultures were treated daily for two consecutive days with fresh dosing solutions containing appropriate concentrations of the 320 ToxCast chemicals (chemical identities were blinded to CellzDirect and other ToxCast collaborators), vehicle control (0.2% DMSO), and positive control inducers as summarized in Table 1. […] Cultures for each treatment group (i.e., media, vehicle [0.2% DMSO], positive control inducers [multiple concentrations], and the ToxCast chemicals [multiple concentrations]) were observed and cell morphology was assessed relative to vehicle control cultures at each harvest time point (0, 6, 24, or 48 h). […]

[9] = read-out: HMG-CoA synthase (HMGCS2), HMGCS2 (gene 3158); test: CLD_HMGCS2_24hr: CellzDirect (CLD) Gene Expression Assay for HMG-CoA synthase (HMGCS2) at 24 hours (AID 2283691)
Method in brief: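 Primary human hepatocytes from two donor preparations, dosed daily with fresh solutions; vehicle 0.2% DMSO, 24 h harvest. HMGCS2 mRNA quantified by qNPA with S1 nuclease digestion and chemiluminescence; gain fitted versus DMSO, cytotoxicity annotated by morphology.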

[10] = read-out: alkyl and aryl transferase (GSTA2), GSTA2 (gene 2939); test: CLD_GSTA2_24hr: CellzDirect (CLD) Gene Expression Assay for alkyl and aryl transferase (GSTA2) at 24 hours (AID 2283693)
Experimental: as §3, with “plate.CLD_GSTA2_24hr” for “plate.CLD_ABCG2_24hr”, “CLD_GSTA2_24hr” for “CLD_ABCG2_24hr”, “CLD_GSTA2_24hr,” for “CLD_ABCG2_24hr,”
as §4

Measured: AC50

Chain of Cytochrome P450 3A4 (Homo sapiens) (P08684 whole entry, looked up): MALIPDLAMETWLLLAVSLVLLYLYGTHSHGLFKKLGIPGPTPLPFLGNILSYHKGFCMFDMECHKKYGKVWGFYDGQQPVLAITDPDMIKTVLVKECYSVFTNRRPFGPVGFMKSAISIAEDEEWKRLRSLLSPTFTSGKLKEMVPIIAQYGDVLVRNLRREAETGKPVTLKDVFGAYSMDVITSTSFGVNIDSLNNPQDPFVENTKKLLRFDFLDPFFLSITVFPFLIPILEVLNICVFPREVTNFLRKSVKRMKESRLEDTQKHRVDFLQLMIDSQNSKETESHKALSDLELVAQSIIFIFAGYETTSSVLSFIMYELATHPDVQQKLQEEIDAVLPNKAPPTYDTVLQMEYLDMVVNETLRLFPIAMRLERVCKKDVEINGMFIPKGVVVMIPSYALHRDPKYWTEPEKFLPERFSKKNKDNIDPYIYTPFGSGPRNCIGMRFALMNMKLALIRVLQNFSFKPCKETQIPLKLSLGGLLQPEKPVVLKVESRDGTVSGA
Chain of Glyceraldehyde-3-phosphate dehydrogenase (Homo sapiens) (P04406 whole entry, looked up): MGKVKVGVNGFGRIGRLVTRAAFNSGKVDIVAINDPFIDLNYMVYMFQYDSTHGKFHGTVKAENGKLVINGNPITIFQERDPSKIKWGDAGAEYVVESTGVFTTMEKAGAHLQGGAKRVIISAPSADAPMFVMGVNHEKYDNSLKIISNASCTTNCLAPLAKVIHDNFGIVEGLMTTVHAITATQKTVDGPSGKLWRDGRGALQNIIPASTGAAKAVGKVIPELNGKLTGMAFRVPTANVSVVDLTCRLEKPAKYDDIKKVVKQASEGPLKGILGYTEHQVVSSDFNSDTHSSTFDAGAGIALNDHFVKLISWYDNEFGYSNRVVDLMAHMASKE
Chain of Cytochrome P450 2C19 (Homo sapiens) (P33261 whole entry, looked up): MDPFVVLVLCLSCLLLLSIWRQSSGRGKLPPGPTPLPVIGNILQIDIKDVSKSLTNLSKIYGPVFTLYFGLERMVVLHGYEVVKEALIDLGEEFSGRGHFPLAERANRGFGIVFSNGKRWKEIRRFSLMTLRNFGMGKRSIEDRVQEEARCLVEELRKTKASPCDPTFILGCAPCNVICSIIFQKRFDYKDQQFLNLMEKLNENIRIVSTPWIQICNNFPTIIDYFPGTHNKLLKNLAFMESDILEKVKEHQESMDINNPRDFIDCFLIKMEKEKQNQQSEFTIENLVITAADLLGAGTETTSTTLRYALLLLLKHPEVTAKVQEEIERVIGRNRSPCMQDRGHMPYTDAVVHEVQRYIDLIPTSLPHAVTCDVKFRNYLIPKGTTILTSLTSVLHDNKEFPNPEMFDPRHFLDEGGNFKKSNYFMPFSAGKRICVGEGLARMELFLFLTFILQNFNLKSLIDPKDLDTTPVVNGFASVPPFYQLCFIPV
Chain of Broad substrate specificity ATP-binding cassette transporter ABCG2 (Homo sapiens) (Q9UNQ0 whole entry, looked up): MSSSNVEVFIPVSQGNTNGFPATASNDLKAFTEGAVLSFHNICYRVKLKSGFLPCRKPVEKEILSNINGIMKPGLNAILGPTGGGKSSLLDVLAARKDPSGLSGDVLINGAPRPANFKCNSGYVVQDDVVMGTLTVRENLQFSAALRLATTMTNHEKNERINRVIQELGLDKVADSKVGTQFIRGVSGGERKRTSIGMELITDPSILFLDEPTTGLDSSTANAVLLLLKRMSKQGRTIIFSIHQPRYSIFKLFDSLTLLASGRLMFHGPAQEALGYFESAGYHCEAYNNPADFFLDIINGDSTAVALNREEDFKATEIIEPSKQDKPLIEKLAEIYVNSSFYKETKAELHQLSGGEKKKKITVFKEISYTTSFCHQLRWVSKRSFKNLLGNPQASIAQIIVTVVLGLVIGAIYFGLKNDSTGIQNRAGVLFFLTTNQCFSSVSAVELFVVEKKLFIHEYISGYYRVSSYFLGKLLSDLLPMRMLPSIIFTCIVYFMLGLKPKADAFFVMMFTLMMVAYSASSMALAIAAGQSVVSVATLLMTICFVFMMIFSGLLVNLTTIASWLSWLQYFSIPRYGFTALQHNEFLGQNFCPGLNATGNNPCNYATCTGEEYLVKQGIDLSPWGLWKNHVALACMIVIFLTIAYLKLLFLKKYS

Cc1ccccc1CO[C@@H]1C[C@@]2(C(C)C)CC[C@]1(C)O2
active: [2] 3.91 µM | [5] 20 µM
inactive: [1] | [3] | [4] | [6]

CN(C)c1nc(=O)n(C2CCCCC2)c(=O)n1C
active: [5] 3.97 µM
inactive: [1] | [2] | [3] | [6] | [7]

CCSC(=O)N(CC)C1CCCCC1
active: [2] 6.17 µM | [5] 0.000663 µM
inactive: [1] | [8] | [3] | [6] | [9] | [7] | [10]

CCNc1nc(NC(C)C)nc(SC)n1
active: [2] 0.92 µM | [5] 4.22 µM
inactive: [1] | [4] | [7] | [10]

CCC(C)(CC)c1cc(NC(=O)c2c(OC)cccc2OC)on1
active: [2] 0.259 µM | [5] 0.0271 µM
inactive: [1] | [4] | [6]
